± gives the standard deviation of the averaged measurements.
Key:
[1] = test system: Escherichia coli Nissle 1917; assay: area under OmniLog respiration curve over 48 h (OmniLog units x h); higher = more growth / nutrient utilisation; extreme values may be limits of the assay; details: incubation: 48 h, 37 °C
[2] = test system: Escherichia coli Nissle 1917; assay: DuctApe activity index of respiration/growth curve (0 no growth to 9 maximum) (index 0-9); higher = more growth / nutrient utilisation, active = 3 or more; extreme values may be limits of the assay; details: incubation: 48 h, 37 °C
[3] = nutrient role: C-Source, carbohydrate
[4] = nutrient role: N-Source, inorganic
[5] = nutrient role: sole nitrogen source (pyruvate carbon)
[6] = nutrient role: C-Source, amino acid
[7] = nutrient role: sole sulfur source (pyruvate carbon)
[8] = nutrient role: sole phosphorus source (pyruvate carbon)
[9] = nutrient role: C-Source, carboxylic acid
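Throughout, for DuctApe activity index of respiration/growth curve (0 no growth to 9 maximum): biolog PM4 phosphorus and sulfur plates, tetrazolium violet dye reduction read in the OmniLog every 15 min, kinetic curves scored by DuctApe, each plate run in triplicate.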

## CO[C@@H]1O[C@H](CO)[C@@H](O)[C@H](O)[C@H]1O [b-Methyl-D-Glucoside]
[1]; [3]
  area under OmniLog respiration curve: 6700 ± 470
[2]; [3]
  DuctApe activity index: 7.33 (active)

## N [Ammonia]
[1]; [4]
  area under OmniLog respiration curve: 8190 ± 1000
[2]; [4]
  DuctApe activity index: 8.33 (active)

## C[C@H](N)C(=O)N[C@@H](CC(=O)O)C(=O)O
[1]; [5]
  area under OmniLog respiration curve: 9150 ± 1000
[2]; [5]
  DuctApe activity index: 8.67 (active)

## CC(C)[C@H](N)C(=O)O [L-Valine]
[1]; [6]
  area under OmniLog respiration curve: 5.38 ± 1.1
[1]; [5]
  area under OmniLog respiration curve: 2650 ± 990
[2]; [6]
  DuctApe activity index: 0 (inactive)
[2]; [5]
  DuctApe activity index: 4 (active)

## CSC[C@H](N)C(=O)O [S-Methyl-L-Cysteine]
[1]; [7]
  area under OmniLog respiration curve: 17.8 ± 23
[2]; [7]
  DuctApe activity index: 0.333 (inactive)

## C[C@@H](O)[C@H](N)C(=O)O [L-Threonine]
[1]; [6]
  area under OmniLog respiration curve: 7940 ± 380
[1]; [5]
  area under OmniLog respiration curve: 3190 ± 1200
[2]; [6]
  DuctApe activity index: 8 (active)
[2]; [5]
  DuctApe activity index: 5 (active)

## C=C(OP(=O)(O)O)C(=O)O [Phosphoenol Pyruvate]
[1]; [8]
  area under OmniLog respiration curve: 9270 ± 480
[2]; [8]
  DuctApe activity index: 9 (active)

## CCCCCCCCCC(=O)O [Capric acid]
[1]; [9]
  area under OmniLog respiration curve: 14.2 ± 6.8
[2]; [9]
  DuctApe activity index: 0 (inactive)

## O=S(=O)(O)SSS(=O)(=O)O [Tetrathionate]
[1]; [7]
  area under OmniLog respiration curve: 7150 ± 120
[2]; [7]
  DuctApe activity index: 7.67 (active)

## O=C(O)CCC(=O)C(=O)O [a-Ketoglutaric acid]
[1]; [9]
  area under OmniLog respiration curve: 5770 ± 360
[2]; [9]
  DuctApe activity index: 6.67 (active)

## OC[C@H]1O[C@H](O[C@H]2O[C@H](CO)[C@@H](O)[C@H](O)[C@H]2O)[C@H](O)[C@@H](O)[C@@H]1O [D-Trehalose]
[1]; [3]
  area under OmniLog respiration curve: 8920 ± 460
[2]; [3]
  DuctApe activity index: 8.67 (active)

## OC[C@@]12OC[C@@H](O1)[C@@H](O)[C@@H](O)[C@@H]2O [Sedoheptulosan]
[1]; [3]
  area under OmniLog respiration curve: 201 ± 160
[2]; [3]
  DuctApe activity index: 1.33 (inactive)

## Nc1ncnc2c1ncn2[C@@H]1O[C@@H]2COP(=O)(O)O[C@H]2[C@H]1O [Adenosine 3`,5`-Cyclic Monophosphate]
[1]; [8]
  area under OmniLog respiration curve: 5670 ± 1300
[2]; [8]
  DuctApe activity index: 6.67 (active)

## O=C(O)[C@@H](O)[C@H](O)C(=O)O [D-Tartaric acid]
[1]; [9]
  area under OmniLog respiration curve: 8.46 ± 6.5
[2]; [9]
  DuctApe activity index: 0 (inactive)

## OC[C@@H](O)[C@@H](O[C@@H]1O[C@H](CO)[C@H](O)[C@H](O)[C@H]1O)[C@H](O)[C@@H](O)CO [D-Lactitol]
[1]; [3]
  area under OmniLog respiration curve: 5600 ± 540
[2]; [3]
  DuctApe activity index: 7 (active)

## OC[C@H]1O[C@@H](n2cnc3c(O)nc(O)nc32)[C@H](O)[C@@H]1O [Xanthosine]
[1]; [5]
  area under OmniLog respiration curve: 2070 ± 1300
[2]; [5]
  DuctApe activity index: 4 (active)

## O=C(O)C(=O)O [Oxalic acid]
[1]; [9]
  area under OmniLog respiration curve: 5.41 ± 1.2
[2]; [9]
  DuctApe activity index: 0 (inactive)

## O=P(O)(O)OP(=O)(O)O [Pyrophosphate]
[1]; [8]
  area under OmniLog respiration curve: 9320 ± 480
[2]; [8]
  DuctApe activity index: 9 (active)

## O=c1ccn([C@@H]2O[C@H](CO)[C@@H](OP(=O)(O)O)[C@H]2O)c(=O)[nH]1 [Uridine 3`-Monophosphate]
[1]; [8]
  area under OmniLog respiration curve: 9010 ± 750
[2]; [8]
  DuctApe activity index: 8.67 (active)

## Nc1ncnc2c1ncn2[C@H]1C[C@H](O)[C@@H](CO)O1 [2`-Deoxyadenosine]
[1]; [3]
  area under OmniLog respiration curve: 8940 ± 560
[2]; [3]
  DuctApe activity index: 8.67 (active)

## NCC(=O)N[C@@H](CC(N)=O)C(=O)O
[1]; [5]
  area under OmniLog respiration curve: 8340 ± 1500
[2]; [5]
  DuctApe activity index: 8 (active)

## NC(=O)OP(=O)(O)O [Carbamyl Phosphate]
[1]; [8]
  area under OmniLog respiration curve: 9480 ± 480
[2]; [8]
  DuctApe activity index: 9 (active)

## C/C=C/C=C/C(=O)O [Sorbic acid]
[1]; [9]
  area under OmniLog respiration curve: 7.09 ± 4.1
[2]; [9]
  DuctApe activity index: 0 (inactive)

## NC(=O)NC(N)=O [Biuret]
[1]; [5]
  area under OmniLog respiration curve: 3650 ± 1400
[2]; [5]
  DuctApe activity index: 5 (active)

## OCc1ccccc1O[C@@H]1O[C@H](CO)[C@@H](O)[C@H](O)[C@H]1O [Salicin]
[1]; [3]
  area under OmniLog respiration curve: 4.72
[2]; [3]
  DuctApe activity index: 0 (inactive)

## O=C(O)[C@H](O)[C@@H](O)[C@H](O)[C@H](O)CO[C@H]1O[C@H](CO)[C@H](O)[C@H](O)[C@H]1O [Melibionic acid]
[1]; [3]
  area under OmniLog respiration curve: 6790 ± 140
[2]; [3]
  DuctApe activity index: 7 (active)

## OCC1(O)OC[C@H](O)[C@@H](O)[C@@H]1O (stereo partly drawn) [L-Sorbose]
[1]; [3]
  area under OmniLog respiration curve: 6370 ± 540
[2]; [3]
  DuctApe activity index: 7 (active)

## NC(=O)CCC(=O)O [Succinamic acid]
[1]; [9]
  area under OmniLog respiration curve: 9.14 ± 6
[2]; [9]
  DuctApe activity index: 0 (inactive)

## Nc1nc2[nH]cnc2c(=O)[nH]1 [Guanine]
[1]; [5]
  area under OmniLog respiration curve: 27.5 ± 39
[2]; [5]
  DuctApe activity index: 0 (inactive)

## CC(C)[C@@H](N)C(=O)O [D-Valine]
[1]; [5]
  area under OmniLog respiration curve: 469 ± 470
[2]; [5]
  DuctApe activity index: 0.667 (inactive)

## CCC(C)N (stereo not given) [sec-Butylamine]
[1]; nutrient role: C-Source, amine
  area under OmniLog respiration curve: 5.72 ± 1.7
[2]; nutrient role: C-Source, amine
  DuctApe activity index: 0 (inactive)

## N[C@@H](CS(=O)O)C(=O)O [L-Cysteine Sulfinic acid]
[1]; [7]
  area under OmniLog respiration curve: 7460 ± 360
[2]; [7]
  DuctApe activity index: 7.67 (active)

## C[C@@H](O)CC(=O)O [b-Hydroxybutyric acid]
[1]; [9]
  area under OmniLog respiration curve: 186 ± 53
[2]; [9]
  DuctApe activity index: 1 (inactive)

## CC(=O)CC(=O)O [Acetoacetic acid]
[1]; [9]
  area under OmniLog respiration curve: 784 ± 630
[2]; [9]
  DuctApe activity index: 0 (inactive)

## O=C1CC[C@@H](C(=O)O)O1 [a-Hydroxyglutaric acid-g-Lactone]
[1]; [9]
  area under OmniLog respiration curve: 4.72
[2]; [9]
  DuctApe activity index: 0 (inactive)

## CCCCCN [N-Amylamine]
[1]; [5]
  area under OmniLog respiration curve: 12.9 ± 14
[2]; [5]
  DuctApe activity index: 0 (inactive)

## NCCCC[C@@H](N)C(=O)O [D-Lysine]
[1]; [5]
  area under OmniLog respiration curve: 23.1 ± 23
[2]; [5]
  DuctApe activity index: 0.667 (inactive)

## C=C(CC(=O)O)C(=O)O [Itaconic acid]
[1]; [9]
  area under OmniLog respiration curve: 4.72
[2]; [9]
  DuctApe activity index: 0 (inactive)

## CSCC[C@@H](N)C(=O)O [D-Methionine]
[1]; [7]
  area under OmniLog respiration curve: 4590 ± 230
[2]; [7]
  DuctApe activity index: 6.33 (active)

## OC[C@@H](O)[C@@H](O[C@H]1O[C@H](CO)[C@@H](O)[C@H](O)[C@H]1O)[C@H](O)[C@@H](O)CO [Maltitol]
[1]; [3]
  area under OmniLog respiration curve: 4.72
[2]; [3]
  DuctApe activity index: 0 (inactive)

## O=CO [Formic acid]
[1]; [9]
  area under OmniLog respiration curve: 112 ± 190
[2]; [9]
  DuctApe activity index: 0.333 (inactive)

## N[C@@H]1C(O)O[C@H](CO)[C@@H](O)[C@@H]1O (stereo partly drawn) [D-Mannosamine]
[1]; [5]
  area under OmniLog respiration curve: 1020 ± 700
[2]; [5]
  DuctApe activity index: 1.67 (inactive)

## O=C(O)CP(=O)(O)O [Phosphono Acetic acid]
[1]; [8]
  area under OmniLog respiration curve: 143 ± 120
[2]; [8]
  DuctApe activity index: 1.33 (inactive)
